High-throughput results from PubChem.
Rows were chosen to be rich in hits. Some 2.9% of all compounds tested hit in one or more screens of this group.
MEKK2wt PB1 HTS = raises or lowers MEK5 binding to wildtype human MEKK2 PB1 domain. bead flow cytometry, Alexa488-MEK5 binding to MEKK2 WT; actives lie on both sides. Q9Y2U5. actives 1.1% (n = 290,000). binding response (% of control), % at 10 µM; in the data active = binding response below about 67% or above about 130%
GRK2 aptamer HTS = human GRK2 inhibition via aptamer displacement; P25098; bead flow cytometry, FAM-aptamer displacement from GRK2; inhibition of aptamer binding, % at 10 µM; actives 0.59% (n = 330,000); AID 488847;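 active = inhibition of aptamer binding above 40%, roughly 3 SD of noise, on plates passing a quality check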;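 note: median bead fluorescence of bound FAM aptamer so fluorescent compounds give negative values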
B2AR ag = human beta-2 adrenergic receptor agonism by FAP; P07550; Am2.2-beta2AR cells, FAP receptor internalization, flow cytometry; response, % (concentration not given with the values); actives 0.43% (n = 340,000);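 active = response above a set limit, near 3 SD of response in nonfluorescent compounds, cut at about 42% in these data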
Target sequence (P07550 whole entry, looked up): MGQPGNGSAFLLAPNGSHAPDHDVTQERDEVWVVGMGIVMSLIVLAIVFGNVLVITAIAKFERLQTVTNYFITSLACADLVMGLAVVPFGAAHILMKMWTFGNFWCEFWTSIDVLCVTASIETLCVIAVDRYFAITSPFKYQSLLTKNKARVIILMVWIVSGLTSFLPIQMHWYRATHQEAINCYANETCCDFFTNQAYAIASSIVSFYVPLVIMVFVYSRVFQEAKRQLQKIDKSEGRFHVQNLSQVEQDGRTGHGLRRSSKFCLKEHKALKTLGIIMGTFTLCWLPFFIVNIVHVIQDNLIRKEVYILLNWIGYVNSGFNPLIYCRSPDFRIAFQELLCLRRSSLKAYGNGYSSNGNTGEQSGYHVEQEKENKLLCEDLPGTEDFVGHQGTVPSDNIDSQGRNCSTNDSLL
MEKK3 PB1 HTS = MEKK3-MEK5 PB1 interaction, increase or decrease; Q99759; bead-based flow cytometry, Alexa488-MEK5 binding to MEKK3; actives lie on both sides; 0 = blocked by unlabeled MEK5, 100 = vehicle; binding response (% of control), % at 10 µM; actives 1.4% (n = 290,000);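 active = binding response more than 3 SD above or below the average of its plate-row segment, actives on both sides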;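 note: Alexa488 bead fluorescence after subtracting the streptavidin-only scavenger bead signal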
MEKK2 mut-MEK5 = signal of MEK5 binding to mutant human MEKK2 PB1 domain | bead flow cytometry, Alexa488-MEK5 binding to MEKK2 mutant | actives 0.35% (n = 290,000) | AID 1530 | percent response, % at 10 µM; in the data active = percent response above about 24%, passing the limit was not always enough
GRK2 CP1 = confirmation of human GRK2 inhibitors displacing RNA aptamer. shares compounds with GRK2 aptamer HTS. bead-bound GRK2, FAM-aptamer displacement, flow cytometry. aptamer displacement, % at 10 µM. actives 4% (n = 2,000). AID 504451;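 active = aptamer displacement above 40%, near three times the noise of non-fluorescent compounds, on plates passing quality checks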;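 note: negative values mostly reflect intrinsic compound fluorescence rather than true enhancement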
Aptamer quench = fluorescent aptamer quenching in GRK2 counter-screen dose response. shares compounds with GRK2 aptamer HTS. 110 tested, under 10 active. fluorescence change (kMESF span), kMESF (no concentration beside the values). AID 504521. Fluorescent RNA aptamer beads, flow cytometry; stronger effect = higher value;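 active = compounds whose bead fluorescence drops by more than 37 kMESF across the dose range, marking them as dye quenchers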
Aptamer quench SP = counter-screen for GRK2 aptamer inhibitors: fluorescent aptamer quenchers. 2,000 tested, under 10 active. AID 504580. fluorescence response (% of DMSO), % at 10 µM. Carboxyfluorescein RNA aptamer on beads, flow cytometry quenching; stronger effect = lower value. shares compounds with GRK2 aptamer HTS;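 active = compounds that quench the bead-bound fluorescent RNA probe, cutting fluorescence to under half of the solvent control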;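 note: counterscreen run without GRK2 so only probe quenching by compound is measured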
Each line names hits and unclear results; the compound was inactive in the other large screens (follow-up assays come after a bar, where shown).

Cc1nc2c(C#N)c[nH]n2c(=O)c1CCO	none
O=C(NC1CCCC1)c1cccc(NC(=O)c2ccco2)c1	none | GRK2 CP1 inactive | Aptamer quench SP inactive
C=CCOc1ccc(C(=O)CC)cc1OC	GRK2 aptamer HTS 93 | GRK2 CP1 inactive | Aptamer quench SP inactive
Cc1oc(-c2ccc(Cl)cc2)nc1CN1CCC(C(=O)NCc2cccnc2)CC1	none
CC(C(=O)OCC(=O)N1CCN(c2ccccc2)CC1)N1C(=O)c2ccccc2C1=O (configuration not stated)	none (no result: MEKK2wt PB1 HTS, MEKK3 PB1 HTS, MEKK2 mut-MEK5) | GRK2 CP1 inactive | Aptamer quench SP inactive
N[C@@H](Cc1ccccc1)c1nnc2sc(SCc3ccccc3)nn12	GRK2 aptamer HTS 55 | GRK2 CP1 inactive | Aptamer quench SP inactive
COc1ccc(CN2C(=O)C(CC(C)C)Nc3ncnc(N4CCCCC4)c32)cc1 (configuration not stated)	none (no result: MEKK2wt PB1 HTS, MEKK3 PB1 HTS, MEKK2 mut-MEK5)
O=c1[nH]nc(Cc2ccc([N+](=O)[O-])cc2)c2ccccc12	GRK2 aptamer HTS 86 | GRK2 CP1 inactive | Aptamer quench SP inactive
COC(=O)c1sccc1NC(=O)c1ccc(Br)o1	none
COc1ccccc1C(=O)NCCCNC(=O)c1cccnc1	none
Cc1cc(Cl)ccc1NNC(=O)c1cccs1	none
CO/N=C(\C(=O)O)c1csc(NN=C(C)C)n1	none
O=C(CSc1nc2[nH]ncc2c(=O)[nH]1)Nc1ccc(OC(F)(F)F)cc1	GRK2 aptamer HTS 65.0 (no result: MEKK2wt PB1 HTS, MEKK3 PB1 HTS, MEKK2 mut-MEK5) | GRK2 CP1 inactive | Aptamer quench SP inactive
CC(=NCc1ccco1)c1c(C)[nH]n(-c2nc3ccccc3s2)c1=O	none
O=C(c1ccc(-c2ccccc2)cc1)C1CCCN(Cc2ccncc2)C1 (configuration not stated)	none
O=C(Nc1nc2ccccc2s1)c1cc(-c2ccco2)nc2ccccc12	none
Cc1ccc(-c2nc3ccccc3n3c(C)nnc23)cc1	none (no result: GRK2 aptamer HTS, B2AR ag)
Cc1cc(C)cc(NC(=S)/C(=C(\[O-])c2ccc(Cl)cc2Cl)[n+]2ccc(C(C)(C)C)cc2)c1	GRK2 aptamer HTS 41 | GRK2 CP1 inactive | Aptamer quench SP inactive
COc1ccc(CCNC(=S)Nc2ccc(OC)cc2)cc1	GRK2 aptamer HTS 52.0 | GRK2 CP1 inactive | Aptamer quench SP inactive
COc1ccc2nc(Nc3nc(CSc4nnnn4-c4ccccc4)cc(=O)[nH]3)nc(C)c2c1	GRK2 aptamer HTS 46 | GRK2 CP1 inactive | Aptamer quench SP inactive
O=C(C1CCCN(S(=O)(=O)c2cccc3nsnc23)C1)N1CC=C(c2ccccc2)CC1 (configuration not stated)	none | GRK2 CP1 inactive | Aptamer quench SP inactive
CCOCCCN(C(=O)CNC(=O)c1ccco1)C(C(=O)NC1CCCC1)c1ccccc1C (configuration not stated)	GRK2 aptamer HTS 56 | GRK2 CP1 inactive | Aptamer quench SP inactive
CC1=NN(c2ccccc2)C(=O)/C1=C/C=C/C=C/N(C)C	none
CCc1ccc(-c2csc(-c3c[nH]c4ccccc34)n2)cc1	none
COc1ccc(-n2c(C)cc(C(=O)CSc3nnc(-c4ccoc4C)n3C)c2C)cc1	GRK2 aptamer HTS 91 | GRK2 CP1 inactive | Aptamer quench SP inactive
O=C(Nc1ccc(Cl)c(Cl)c1)c1ccncc1	none
CCN(CC)CCCN(C(=O)c1ccco1)c1nc(-c2ccc(C)cc2)cs1	GRK2 aptamer HTS 59 | GRK2 CP1 inactive | Aptamer quench SP inactive
Cc1ccc(OCCNC(=O)CCc2ccccc2)cc1C	GRK2 aptamer HTS 79 (no result: MEKK2wt PB1 HTS, MEKK3 PB1 HTS, MEKK2 mut-MEK5) | GRK2 CP1 inactive | Aptamer quench SP inactive
COc1ccc(Nc2nc3c([nH]2)c(=O)[nH]c(=O)n3C)cc1	none
Cc1ccc(S(=O)(=O)NCc2ccccc2)cc1C(=O)N(C)Cc1ccccc1F	none
CCn1cc(CNC(=O)C2C3CCC(C3)C2C(=O)O)cn1 (configuration not stated)	none (no result: MEKK2wt PB1 HTS, MEKK3 PB1 HTS, MEKK2 mut-MEK5) | GRK2 CP1 inactive | Aptamer quench SP inactive
Cc1ccc(NC(=O)c2noc3c2CCCCC3)cc1	none
COC(=O)c1ccc(NC(=O)COc2ccc(N(C)S(=O)(=O)c3ccc(C)cc3)cc2)cc1	none (no result: MEKK2wt PB1 HTS, MEKK3 PB1 HTS, MEKK2 mut-MEK5)
O=C(Cc1ccccc1)Nn1cnc2ccccc21	GRK2 aptamer HTS 55 | GRK2 CP1 inactive | Aptamer quench SP inactive
Cc1cc(OC(=O)c2cc(F)c(F)cc2Cl)nc(C)n1	none
COc1ccc(NC(=O)C(OC(=O)Cn2cnc3c2c(=O)n(C)c(=O)n3C)c2ccccc2)cc1Cl (configuration not stated)	none (no result: MEKK2wt PB1 HTS, GRK2 aptamer HTS, MEKK3 PB1 HTS, MEKK2 mut-MEK5)
CC(C)Cc1cc(C(=O)Nc2ccc3c(c2)OCO3)no1	GRK2 aptamer HTS 74.0 | GRK2 CP1 inactive | Aptamer quench SP inactive
CCOC(=O)[C@H]1[C@H]2COc3ccc(OC)cc3[C@@H]2N2C(=O)CN(CC3CCCO3)C(=O)[C@@]12C (some centres not stated)	none (no result: MEKK2wt PB1 HTS, MEKK3 PB1 HTS, MEKK2 mut-MEK5)
O=C(OCn1ncc(Cl)c(Cl)c1=O)c1ccc(C(F)(F)F)cc1	none (no result: GRK2 aptamer HTS)
Cc1nnc(SCCCN2C(=O)c3ccccc3C2=O)o1	none | GRK2 CP1 inactive | Aptamer quench SP inactive
CC(C)(C)C1CCc2c(C(=O)NNC(=O)CCCC(=O)O)csc2C1 (configuration not stated)	GRK2 aptamer HTS 97.0 | GRK2 CP1 inactive | Aptamer quench SP inactive
CCN(CC(=O)Nc1c(F)cccc1F)C(=O)c1cc2ccccc2oc1=O	GRK2 aptamer HTS 100 (no result: MEKK2wt PB1 HTS, MEKK3 PB1 HTS, MEKK2 mut-MEK5) | GRK2 CP1 inactive | Aptamer quench SP inactive
